Reference: PubChem BioAssay (NCATS)
Results filed as inconclusive are left out. Calls of active or inactive are those of the source. Unless noted, calls follow the shape of the dose curve; as a rule, active = well fitted curve in the direction sought with a large enough effect; inconclusive = small, poorly fitted or top-dose-only effect, or another doubt; inactive = no such curve, though single readings can be large; an effect the other way counts as inactive or inconclusive.

Key:
[1] = target: Lysosomal acid glucosylceramidase (Homo sapiens) (UniProt P04062); assay: Glucocerebrosidase-p2 (AID 348; in the data active = potency below about 10 µM; also: potency is read from the fitted curve at half-maximal effect); settings: purified GBA, blue fluorogenic substrate, 40 min
Method in brief: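 Compounds titrated from 0.6 nM upwards against 0.2 nM enzyme in pH 5.9 citric acid/KH2PO4, taurocholate, tween-20; blue fluorogenic substrate 80 uM, 40 min room temperature, stopped and read Ex 365/Em 440 for AC50.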

[2] = NFAT Signaling Pathway (AID 444; active = well fitted curve in either direction with a large enough effect, not every such curve was filed as active;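 also: carbachol stimulus at about its EC50 of 1 µM final; % is scaled to controls: 0 for no effect and ±100 for the full control effect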); settings: Jurkat NFAT-bla M1, carbachol, beta-lactamase ratio, 5 h; at 7.69 µM (top of the series) unless noted
Method in brief: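 Jurkat cells carrying an NFAT-driven β-lactamase reporter and co-transfected muscarinic M1 receptor were treated with compound plus carbachol (1 uM final, an EC50 level) for 5 h at 37 °C. CCF4 loading followed for 1 h at RT; 460/530 nm ratio gave %activity.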

[3] = Stat Signaling Pathway (AID 446; active = well fitted curve in either direction with a large enough effect, not every such curve was filed as active;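 also: ME-180 cervical cancer cells given 40 pM IL-6 alongside compound; SIE-controlled beta-lactamase reporter measured as 460/530 nm FRET emission ratio; % is scaled to controls: 0 for no effect and ±100 for the full control effect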); settings: ME-180 SIE beta-lactamase reporter, IL-6 stimulated, 5 h; at 7.69 µM (top of the series) unless noted
Method in brief: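 Reporter line: ME-180 cervical carcinoma, SIE-beta-lactamase. Treatment: compound with 40 pM IL-6, 5 hrs, 37 C, in low-serum OPTI-MEM with 10 mM HEPES pH 7.3. Detection: 460/530 nm fluorescence.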

[4] = target: Glucocorticoid receptor (Homo sapiens) (UniProt P04150); assay: GR-EFC Redistribution (AID 451; calls by dose curve; also: potency is read from the fitted curve at half-maximal effect); settings: CHO-K1 GR-EFC translocation, beta-gal luminescence, 2 h
Method in brief: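 CHO-K1 cells stably expressing nuclear-localized β-gal enzyme acceptor and GR fused C-terminally to the enzyme donor fragment; ligand-driven nuclear translocation restores β-gal by complementation. Compounds titrated up to 46 uM final, 2 h at 37 °C; luminescence read.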

[5] = target: Mitogen-activated protein kinase 10 (Mus musculus) (UniProt Q61831); assay: JNK3 AlphaScreen Assay (AID 530; active = well fitted curve in either direction with a large enough effect, not every such curve was filed as active;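 also: kinase came from lysate of stimulated human HepG2 cells; signal reports phosphorylation of biotinylated GST-cJun 1-79 at Ser73 with 10 µM ATP; % is scaled to controls: 0 for no effect and ±100 for the full control effect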); settings: JNK3 lysate, c-Jun phosphorylation; series mostly up to 57.1 µM
Method in brief: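 JNK3 came from HepG2 lysates pre-activated with IL-1beta and TNF-alpha and phosphorylated biotinylated GST-cJun (1-79) at 10 uM ATP, pH 7.6, room temperature. Compounds were titrated. AlphaScreen signal used anti-phospho-cJun (Ser73) antibody.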

[6] = target: 3',5'-cyclic-AMP phosphodiesterase 4B (Homo sapiens) (UniProt Q07343); assay: qHTS Assay for Inhibitors of PDE-IV (AID 607; active = well fitted activation curve with a large enough effect in the main read-out, with a control signal flat, not every such curve was filed as active; also: % of control where 0% means no effect); settings: HEK293 ACTOne CNG channel cells, membrane potential fluorescence; series mostly up to 22.9 µM
Method in brief: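 Cell-based read-out of cAMP via a modified cyclic nucleotide-gated channel and membrane potential dye (535/590 nm) in HEK293 cells expressing PDE4 endogenously. Compounds tested up to 22.9 uM final; 100 uM RO 20-1724 reference.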

[7] = qHTS Assay for Lipid Storage Modulators (AID 1519; calls by dose curve); settings: Drosophila S3 cells, BODIPY lipid droplet/cell ratio, laser cytometry, cells loaded with oleic acid; for activity change, negative = inhibition: at 57.5 µM (top of the series)
Method in brief: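 Cells seeded at 5,000 per well were treated with compounds over a concentration series and loaded with oleic acid (400 uM, as added). Lipid droplet fluorescence (488 nm excitation, 500-530 nm channel) was read by laser-scanning cytometry and normalized to 20 uM Triacsin C.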

[8] = Primary qHTS for small molecule stabilizers of the endoplasmic reticulum resident proteome: Secreted ER Calcium Modulated Protein (SERCaMP) assay (AID 1508630); settings: SH-SY5Y GLuc-SERCaMP (Gaussia luciferase released on ER calcium loss) secretion, thapsigargin, luminescence; series mostly up to 38.4 µM; also: % is scaled to controls: 0 for no effect and ±100 for the full control effect
Method in brief: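 GLuc-SERCaMP-expressing SH-SY5Y cells, pretreated 16 h with compound, are challenged with thapsigargin to empty ER calcium stores; after 4 h, coelenterazine is added directly to the medium and luminescence is imaged.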

[9] = target: Cytochrome P450 1A2 (Homo sapiens) (UniProt P05177); assay: p450-cyp1a2 (AID 410; calls by dose curve; also: potency is read from the fitted curve at half-maximal effect;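 as to activity change, negative = inhibition: -100% = full effect of reference inhibitor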); settings: recombinant CYP1A2, luciferin-ME demethylation, luminescence; series mostly up to 57 µM
Method in brief: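 Inhibition was calculated relative to 57 uM furafylline (full inhibition). The reaction used human CYP1A2 at 20nM with Luciferin-ME at its Km, 100uM, driven by an NADPH-regenerating system for 60 min at room temperature.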

[10] = target: Cytochrome P450 3A4 (Homo sapiens) (UniProt P08684); assay: qHTS Assay for Activators of Cytochrome P450 3A4 (AID 885); settings: recombinant CYP3A4, Luciferin-PPXE luminescence, 60 min; series mostly up to 57.1 µM; also: nearly all actives have a fitted effect of over 65% in size
Method in brief: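 Signal was normalized against complete inhibition by 57 uM ketoconazole. The reaction used 20nM CYP3A4 with 25uM Luciferin-PPXE, 10-min compound preincubation and a 60-min NADPH-supported step at RT.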

[11] = target: Cytochrome P450 2D6 (Homo sapiens) (UniProt P10635); assay: qHTS Assay for Inhibitors and Substrates of Cytochrome P450 2D6 (AID 891); settings: recombinant CYP2D6, luciferin-ME EGE luminescence; series mostly up to 57.1 µM; also: potency is read from the fitted curve at half-maximal effect; nearly all actives have a fitted effect of over 60% in size
Method in brief: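 Human CYP2D6 (5 nM) with 30 uM Luciferin-ME EGE (at Km) in 100 mM KPO4, compound preincubated 10 min, then NADPH regeneration system for 60 min at room temperature. Luciferin read by luminescence; normalized to 1.43 uM quinidine.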

[12] = target: Glucocorticoid receptor (Homo sapiens) (UniProt P04150); assay: GR-GFP Redistribution (AID 450;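 active = compounds whose dose series gives a full or clear partial fitted curve of increased nuclear translocation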; also: potency is read from the fitted curve at half-maximal effect); settings: U2OS GR-GFP nuclear translocation, laser cytometry, 2 h
[13] = target: Cytochrome P450 2C19 (Homo sapiens) (UniProt P33261); assay: qHTS Assay for Inhibitors and Substrates of Cytochrome P450 2C19 (AID 899); settings: recombinant CYP2C19, luciferin-H EGE luminescence; series mostly up to 57.1 µM; also: potency is read from the fitted curve at half-maximal effect; nearly all actives have a fitted effect of over 60% in size
Method in brief: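 Human CYP2C19 (5nM) with Luciferin-H EGE at 10uM (its KM) in 50mM KPO4 was preincubated with compound for 10 min at 37C. NADPH regeneration started a 60 min 37C reaction. Luciferin was read by luminescence, normalized to 57uM ketoconazole.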

[14] = qHTS Assay for Identification of Small Molecule Agonists for Hypoxia Response Element Signaling Pathway (AID 914; active = well fitted activation curve with a large enough effect in the signal ratio, with a control signal flat, not every such curve was filed as active; the % refers to the signal ratio; also: potency is read from the fitted curve at half-maximal effect); settings: ME-180 HRE-bla reporter, beta-lactamase ratio, CoCl2, 17 h; activation: stronger effect = higher value
Method in brief: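 ME-180 cells carrying an HRE-driven beta-lactamase reporter were treated with compounds in a titration series plus an EC50 level of CoCl2 for 17 h at 37 degrees Celsius; CCF4 readout as the 460nm/530nm ratio gave AC50 values.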

[15] = target: Ubiquitin carboxyl-terminal hydrolase 1 (Homo sapiens) (UniProt O94782); assay: Inhibitors of USP1/UAF1: Pilot qHTS (AID 504865); settings: purified USP1/UAF1, Ub-rhodamine cleavage fluorescence; series mostly up to 54.9 µM;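 also: rhodamine fluorescence freed from ubiquitin-rhodamine substrate followed over time; top concentration of the series differs between compounds; % is scaled to controls: 0 for no effect and ±100 for the full control effect; nearly all actives have a fitted effect of over 35% in size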
Method in brief: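 In 50mM HEPES pH 7.8 containing 0.5mM EDTA, 1mM TCEP, 0.1 mg/ml BSA and 0.01% Tween-20, 1nM USP1/UAF1 is exposed to compound for 15 min, then Ub-Rho (150nM final) is added and fluorescence is read over time.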

[16] = target: Cytochrome P450 3A4 (Homo sapiens) (UniProt P08684); assay: qHTS Assay for Inhibitors and Substrates of Cytochrome P450 3A4 (AID 884); settings: recombinant CYP3A4, Luciferin-PPXE luminescence; series mostly up to 57.1 µM; also: potency is read from the fitted curve at half-maximal effect; nearly all actives have a fitted effect of over 50% in size
Method in brief: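 20 nM human CYP3A4 with 25 uM Luciferin-PPXE (at KM) in 200 mM KPO4, preincubated 10 min with compound; NADPH regeneration started a 60 min RT reaction. Luciferin detected by luminescence, normalized to 57 uM ketoconazole as full inhibition.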

[17] = Confirmation and Secondary Assay for Modulators of Hemoglobin Beta Chain Splicing at IVS2 654 locus (AID 910); settings: HeLa EGFP-654 splicing reporter, GFP fluorescence, 48 h; series mostly up to 38.3 µM;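 also: per-well total GFP intensity by laser scanning cytometry after 2-day treatment; % of control where 0% means no effect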
Method in brief: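 HeLa cells stably carrying EGFP interrupted by mutant beta-globin IVS2-654 intron (CMV-driven) were treated with compound for 2 days at 37C; corrected splicing was scored as total peak GFP intensity per well (488 nm excitation, 500-520 nm emission).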

[18] = Confirmation and Secondary Assay for Modulators of Hemoglobin Beta Chain Splicing at IVS2 705 locus (AID 930); settings: HeLa EGFP-705 splicing reporter, GFP fluorescence, 48 h; series mostly up to 38.3 µM;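 also: HeLa cells stably expressing the EGFP-705 splicing reporter; % of control where 0% means no effect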
Method in brief: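 HeLa cells stably carrying EGFP interrupted by mutant beta-globin IVS2-705 intron (CMV-driven) were seeded at 500 cells/well, treated next day with compound for 2 days at 37C; corrected splicing restores EGFP, read as total peak GFP intensity per well.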

[19] = measured here: cell count channel max response
[20] = measured here: lipid channel max response

Cytochrome P450 3A4 (Homo sapiens), sequence (P08684 whole entry, looked up): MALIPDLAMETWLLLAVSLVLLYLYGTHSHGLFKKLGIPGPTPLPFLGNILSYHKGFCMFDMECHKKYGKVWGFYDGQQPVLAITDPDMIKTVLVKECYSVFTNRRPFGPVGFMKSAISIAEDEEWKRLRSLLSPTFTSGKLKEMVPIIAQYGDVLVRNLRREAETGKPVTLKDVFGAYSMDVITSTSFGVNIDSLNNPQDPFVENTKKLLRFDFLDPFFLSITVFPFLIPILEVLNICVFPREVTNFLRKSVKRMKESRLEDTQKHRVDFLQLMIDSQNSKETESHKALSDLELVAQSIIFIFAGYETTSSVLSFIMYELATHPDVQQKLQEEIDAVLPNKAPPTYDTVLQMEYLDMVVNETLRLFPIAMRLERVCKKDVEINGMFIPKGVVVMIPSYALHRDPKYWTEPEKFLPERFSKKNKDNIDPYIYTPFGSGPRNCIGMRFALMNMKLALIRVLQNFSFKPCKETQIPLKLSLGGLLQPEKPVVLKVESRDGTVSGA
3',5'-cyclic-AMP phosphodiesterase 4B (Homo sapiens), sequence (Q07343 whole entry, looked up): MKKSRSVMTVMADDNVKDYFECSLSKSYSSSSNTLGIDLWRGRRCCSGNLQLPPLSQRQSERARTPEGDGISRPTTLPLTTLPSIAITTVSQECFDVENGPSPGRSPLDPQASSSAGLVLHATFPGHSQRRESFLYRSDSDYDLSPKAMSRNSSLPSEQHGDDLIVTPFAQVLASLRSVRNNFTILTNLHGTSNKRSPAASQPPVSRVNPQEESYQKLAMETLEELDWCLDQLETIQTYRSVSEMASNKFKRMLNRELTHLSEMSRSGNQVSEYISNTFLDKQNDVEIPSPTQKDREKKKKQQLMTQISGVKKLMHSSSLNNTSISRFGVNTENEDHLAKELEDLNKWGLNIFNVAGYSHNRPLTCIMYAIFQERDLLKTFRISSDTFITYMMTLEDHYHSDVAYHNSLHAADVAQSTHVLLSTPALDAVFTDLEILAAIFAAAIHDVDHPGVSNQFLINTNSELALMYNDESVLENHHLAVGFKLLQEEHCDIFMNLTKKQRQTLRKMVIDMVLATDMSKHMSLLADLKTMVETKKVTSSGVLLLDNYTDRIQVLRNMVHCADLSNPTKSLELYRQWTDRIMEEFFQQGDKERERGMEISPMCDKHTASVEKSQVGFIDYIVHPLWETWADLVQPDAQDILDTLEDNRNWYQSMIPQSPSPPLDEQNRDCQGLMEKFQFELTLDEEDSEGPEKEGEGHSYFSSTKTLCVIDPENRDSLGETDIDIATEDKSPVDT
Glucocorticoid receptor (Homo sapiens), sequence (P04150 whole entry, looked up, the tested form may be a part): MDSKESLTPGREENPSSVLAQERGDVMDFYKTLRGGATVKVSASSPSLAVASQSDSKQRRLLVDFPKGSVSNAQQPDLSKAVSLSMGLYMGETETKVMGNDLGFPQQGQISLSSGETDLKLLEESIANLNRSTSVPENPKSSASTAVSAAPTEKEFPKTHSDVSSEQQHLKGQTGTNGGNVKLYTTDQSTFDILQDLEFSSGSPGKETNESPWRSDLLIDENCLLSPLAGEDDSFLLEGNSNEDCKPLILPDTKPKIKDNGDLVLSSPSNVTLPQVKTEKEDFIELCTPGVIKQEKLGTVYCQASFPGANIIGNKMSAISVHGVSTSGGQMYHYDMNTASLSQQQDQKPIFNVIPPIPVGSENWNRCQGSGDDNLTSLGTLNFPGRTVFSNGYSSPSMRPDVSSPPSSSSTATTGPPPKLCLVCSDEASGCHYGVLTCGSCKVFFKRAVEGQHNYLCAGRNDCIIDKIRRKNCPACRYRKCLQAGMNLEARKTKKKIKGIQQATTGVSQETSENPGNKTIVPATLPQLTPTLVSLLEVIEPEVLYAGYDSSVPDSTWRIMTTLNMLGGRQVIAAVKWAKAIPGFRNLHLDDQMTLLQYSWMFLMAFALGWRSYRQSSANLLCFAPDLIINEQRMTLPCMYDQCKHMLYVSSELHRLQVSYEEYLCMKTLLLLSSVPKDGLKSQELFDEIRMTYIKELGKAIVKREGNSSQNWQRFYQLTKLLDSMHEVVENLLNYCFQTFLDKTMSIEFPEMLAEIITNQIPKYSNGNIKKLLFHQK
Lysosomal acid glucosylceramidase (Homo sapiens), sequence (P04062 whole entry, looked up): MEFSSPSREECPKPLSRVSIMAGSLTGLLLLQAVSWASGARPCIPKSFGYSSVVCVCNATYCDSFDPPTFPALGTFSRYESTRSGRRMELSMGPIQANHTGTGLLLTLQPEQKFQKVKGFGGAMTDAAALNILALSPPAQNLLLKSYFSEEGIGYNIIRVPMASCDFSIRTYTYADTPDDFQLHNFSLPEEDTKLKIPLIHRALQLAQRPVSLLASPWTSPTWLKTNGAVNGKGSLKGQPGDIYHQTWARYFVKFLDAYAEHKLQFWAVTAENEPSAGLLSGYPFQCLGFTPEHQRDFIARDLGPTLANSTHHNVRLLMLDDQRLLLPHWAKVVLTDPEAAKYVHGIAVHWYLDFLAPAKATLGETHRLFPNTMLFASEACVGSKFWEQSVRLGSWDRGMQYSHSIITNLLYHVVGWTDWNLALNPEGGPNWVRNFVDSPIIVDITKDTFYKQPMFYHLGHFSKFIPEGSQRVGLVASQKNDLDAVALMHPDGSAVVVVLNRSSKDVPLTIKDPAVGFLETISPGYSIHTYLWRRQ
Cytochrome P450 1A2 (Homo sapiens), sequence (P05177 whole entry, looked up): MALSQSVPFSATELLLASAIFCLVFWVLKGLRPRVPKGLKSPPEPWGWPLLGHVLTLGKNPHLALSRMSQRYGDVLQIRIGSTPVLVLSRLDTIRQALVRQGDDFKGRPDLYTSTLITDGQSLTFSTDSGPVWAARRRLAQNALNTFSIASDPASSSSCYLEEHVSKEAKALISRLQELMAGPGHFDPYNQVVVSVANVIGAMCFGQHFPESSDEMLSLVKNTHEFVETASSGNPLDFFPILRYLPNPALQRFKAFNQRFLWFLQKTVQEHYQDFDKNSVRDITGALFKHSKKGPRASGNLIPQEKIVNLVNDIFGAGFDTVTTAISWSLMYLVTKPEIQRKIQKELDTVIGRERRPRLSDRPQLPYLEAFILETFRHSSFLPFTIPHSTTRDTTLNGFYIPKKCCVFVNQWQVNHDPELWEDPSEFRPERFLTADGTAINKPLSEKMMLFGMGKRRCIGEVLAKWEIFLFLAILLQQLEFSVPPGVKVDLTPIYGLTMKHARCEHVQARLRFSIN
Ubiquitin carboxyl-terminal hydrolase 1 (Homo sapiens), sequence (O94782 whole entry, looked up): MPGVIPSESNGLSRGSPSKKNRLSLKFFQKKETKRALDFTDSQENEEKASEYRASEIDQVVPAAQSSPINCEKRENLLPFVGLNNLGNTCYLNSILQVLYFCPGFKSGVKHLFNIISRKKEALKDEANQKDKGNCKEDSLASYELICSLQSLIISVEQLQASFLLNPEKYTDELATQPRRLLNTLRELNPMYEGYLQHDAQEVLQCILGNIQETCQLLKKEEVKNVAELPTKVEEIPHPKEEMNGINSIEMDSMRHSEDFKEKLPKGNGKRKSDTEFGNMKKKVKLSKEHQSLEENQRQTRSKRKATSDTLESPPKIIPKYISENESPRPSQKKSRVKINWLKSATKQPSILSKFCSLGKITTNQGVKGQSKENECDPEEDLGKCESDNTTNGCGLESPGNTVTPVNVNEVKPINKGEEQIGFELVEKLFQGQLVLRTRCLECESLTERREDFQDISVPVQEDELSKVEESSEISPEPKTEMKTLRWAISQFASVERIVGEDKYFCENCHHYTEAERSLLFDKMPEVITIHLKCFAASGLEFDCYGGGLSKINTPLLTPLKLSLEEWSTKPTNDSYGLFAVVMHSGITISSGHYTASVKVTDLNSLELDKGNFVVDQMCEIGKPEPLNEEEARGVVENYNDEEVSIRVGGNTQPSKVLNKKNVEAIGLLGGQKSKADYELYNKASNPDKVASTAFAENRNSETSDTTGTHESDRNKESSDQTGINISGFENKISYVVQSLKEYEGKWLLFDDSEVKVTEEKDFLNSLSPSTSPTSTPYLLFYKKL
Cytochrome P450 2D6 (Homo sapiens), sequence (P10635 whole entry, looked up): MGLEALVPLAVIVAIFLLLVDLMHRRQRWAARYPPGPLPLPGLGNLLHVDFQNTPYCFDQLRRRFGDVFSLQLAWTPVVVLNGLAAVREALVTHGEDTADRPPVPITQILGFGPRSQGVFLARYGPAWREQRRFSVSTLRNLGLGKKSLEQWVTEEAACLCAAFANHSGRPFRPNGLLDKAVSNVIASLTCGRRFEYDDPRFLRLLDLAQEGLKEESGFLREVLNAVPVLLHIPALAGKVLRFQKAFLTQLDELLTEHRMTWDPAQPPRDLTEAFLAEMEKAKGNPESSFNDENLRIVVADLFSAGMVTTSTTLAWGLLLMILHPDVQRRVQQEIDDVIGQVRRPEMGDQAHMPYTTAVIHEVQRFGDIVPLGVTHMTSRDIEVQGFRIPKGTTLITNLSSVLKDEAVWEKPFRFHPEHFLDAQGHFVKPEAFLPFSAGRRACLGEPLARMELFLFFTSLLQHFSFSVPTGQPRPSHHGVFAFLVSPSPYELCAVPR
Cytochrome P450 2C19 (Homo sapiens), sequence (P33261 whole entry, looked up): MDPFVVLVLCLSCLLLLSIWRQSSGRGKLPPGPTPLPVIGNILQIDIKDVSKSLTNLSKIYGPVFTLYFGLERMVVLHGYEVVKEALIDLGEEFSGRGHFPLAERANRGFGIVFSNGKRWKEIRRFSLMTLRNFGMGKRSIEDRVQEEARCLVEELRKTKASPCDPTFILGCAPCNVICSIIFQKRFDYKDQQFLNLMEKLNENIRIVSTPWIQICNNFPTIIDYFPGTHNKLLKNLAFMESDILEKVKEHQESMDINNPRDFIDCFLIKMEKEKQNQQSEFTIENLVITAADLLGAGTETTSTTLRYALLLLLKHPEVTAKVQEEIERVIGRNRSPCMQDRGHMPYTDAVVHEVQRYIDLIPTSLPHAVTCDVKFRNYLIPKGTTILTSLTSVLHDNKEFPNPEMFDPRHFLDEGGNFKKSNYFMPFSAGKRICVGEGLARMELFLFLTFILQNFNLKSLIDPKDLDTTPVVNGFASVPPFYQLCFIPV

N#Cc1ccc(CN2CC[C@@]3(CCCN(C(=O)c4ccncc4)C3)C2)cc1
inactive: Potency [1] > 11.4 µM | activity change, negative = inhibition [2] -7.12% | activity, negative = inhibition [3] 8.24% | Potency [4] > 46 µM | Potency [5] | Potency [6] | activity change, negative = inhibition [7] 4.36% | outcome [8]
17.6%: max response [7, 19]
26%: max response [7, 20]

COc1ccc(C(=O)N2CCC3(CCCN(Cc4ccccc4)C3)CC2)cc1
inactive: Potency [1] > 11.4 µM | Potency [9] | activity, negative = inhibition [3] -10.9% | Potency [4] > 46 µM | Potency [5] | Potency [6] | Potency [10] | activity change, negative = inhibition [7] 4.53% | outcome [8]
1.31%: max response [7, 19]
active: Potency [11] 7.94 µM
6.86%: max response [7, 20]

Cc1noc(C)c1-c1ccc2ncnc(N(C)Cc3ccco3)c2c1
active: Potency [9] 2.51 µM | Potency [13] 5.01 µM | Potency [14] 1.58 µM
25.4%: max response [7, 20]
23.8%: max response [7, 19]
inactive: Potency [1] > 11.4 µM | Potency [12] > 46 µM | Potency [4] > 46 µM | Potency [5] | Potency [10] | activity change, negative = inhibition [7] 2.4% | Potency [15] | outcome [8]

CC(C)CN1CCCC2(CCN(C(=O)c3cnccn3)CC2)C1
9.23%: max response [7, 20]
inactive: Potency [1] > 11.4 µM | Potency [9] | activity, negative = inhibition [3] 7.99% | Potency [4] > 46 µM | Potency [5] | Potency [6] | Potency [10] | activity change, negative = inhibition [7] 1.42% | outcome [8]
5.13%: max response [7, 19]

COCC(=O)N1CCC[C@@]2(CCN(Cc3cc(C(F)(F)F)cc(C(F)(F)F)c3)C2)C1
16.2%: max response [7, 20]
7.6%: max response [7, 19]
inactive: Potency [1] > 11.4 µM | activity change, negative = inhibition [2] 6.67% | activity, negative = inhibition [3] 9.45% | Potency [4] > 46 µM | Potency [5] | Potency [6] | activity change, negative = inhibition [7] 5.27% | outcome [8]

Cc1cnc(CNc2ncncc2-c2ccccc2CN(C)C)cn1
0.168%: max response [7, 20]
inactive: Potency [1] > 11.4 µM | activity, negative = inhibition [3] 17.1% | Potency [12] > 46 µM | Potency [4] > 46 µM | Potency [5] | Potency [6] | Potency [10] | Potency [17] | outcome [18] | activity change, negative = inhibition [7] -8.48% | Potency [15] | outcome [8]
4.47%: max response [7, 19]
active: Potency [9] 12.6 µM | Potency [16] 3.16 µM
